# Results from PubChem BioAssay (NCATS).
# Results filed as inconclusive are left out. Activity calls are given as the source filed them. Unless noted, the call rests on the fitted dose curve.
# Columns and labels:
# [1] = target: Peroxisome proliferator-activated receptor delta (Homo sapiens) (UniProt Q03181); experiment: qHTS assay for small molecule agonists of peroxisome proliferator-activated receptor delta signaling (AID 588534);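 further: 0% = DMSO basal wells and 100% = positive control agonist at 10 µM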
# Peroxisome proliferator-activated receptor delta (Homo sapiens), sequence (Q03181 whole entry, looked up): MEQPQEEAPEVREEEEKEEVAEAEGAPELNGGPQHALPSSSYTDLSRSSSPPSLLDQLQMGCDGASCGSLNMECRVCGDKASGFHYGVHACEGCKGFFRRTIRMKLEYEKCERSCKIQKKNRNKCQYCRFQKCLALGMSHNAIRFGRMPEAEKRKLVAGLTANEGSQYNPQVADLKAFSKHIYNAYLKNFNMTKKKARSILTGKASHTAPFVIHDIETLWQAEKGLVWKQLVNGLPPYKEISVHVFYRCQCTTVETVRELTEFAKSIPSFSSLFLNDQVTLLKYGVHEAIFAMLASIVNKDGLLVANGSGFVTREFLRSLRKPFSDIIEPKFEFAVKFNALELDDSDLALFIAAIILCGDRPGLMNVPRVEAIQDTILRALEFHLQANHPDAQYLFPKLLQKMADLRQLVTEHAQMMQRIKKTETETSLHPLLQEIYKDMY
# How it was run: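 Fluorescence from CCF4 substrate cleavage by beta-lactamase reporter, read 2 hrs at RT, measured agonist activity. Compounds were tested with 18 hrs exposure at 37 C. Concentration-response data fitted to Hill equation.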
# [2] = qHTS assay for small molecule antagonists of peroxisome proliferator-activated receptor delta signaling (AID 588535; active means well fitted inhibition curve with a large enough effect in the signal ratio, with a control signal flat, not every such curve was filed as active; the % refers to the signal ratio;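 on max response: cells co-treated with a PPAR-delta agonist as stimulator during compound exposure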); settings: HEK293T PPARd-UAS-bla, beta-lactamase FRET ratio, 18 h; 460 nm channel
# How it was run: (§1)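 HEK293T PPAR-delta-UAS-bla cells, 4000/well, 2% charcoal/dextran FBS; 5 h 37 C; cpd titration; 18 h 37 C; CCF4 2 h RT; FI 460/530 nm; Hill fit → IC50, efficacy.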
# [3] = target: Peroxisome proliferator-activated receptor delta (Homo sapiens) (UniProt Q03181); experiment: as above
# How it was run: as §1
# [4] = target: Peroxisome proliferator-activated receptor gamma (Homo sapiens) (UniProt P37231); experiment: qHTS assay for small molecule agonists of peroxisome proliferator-activated receptor gamma signaling (AID 588536; active means well fitted curve in the direction sought with a large enough effect in the signal ratio, with a control signal flat, not every such curve was filed as active; the % refers to the signal ratio;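 further: 0% = DMSO basal wells and 100% = rosiglitazone at 2 µM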)
# Peroxisome proliferator-activated receptor gamma (Homo sapiens), sequence (P37231 whole entry, looked up): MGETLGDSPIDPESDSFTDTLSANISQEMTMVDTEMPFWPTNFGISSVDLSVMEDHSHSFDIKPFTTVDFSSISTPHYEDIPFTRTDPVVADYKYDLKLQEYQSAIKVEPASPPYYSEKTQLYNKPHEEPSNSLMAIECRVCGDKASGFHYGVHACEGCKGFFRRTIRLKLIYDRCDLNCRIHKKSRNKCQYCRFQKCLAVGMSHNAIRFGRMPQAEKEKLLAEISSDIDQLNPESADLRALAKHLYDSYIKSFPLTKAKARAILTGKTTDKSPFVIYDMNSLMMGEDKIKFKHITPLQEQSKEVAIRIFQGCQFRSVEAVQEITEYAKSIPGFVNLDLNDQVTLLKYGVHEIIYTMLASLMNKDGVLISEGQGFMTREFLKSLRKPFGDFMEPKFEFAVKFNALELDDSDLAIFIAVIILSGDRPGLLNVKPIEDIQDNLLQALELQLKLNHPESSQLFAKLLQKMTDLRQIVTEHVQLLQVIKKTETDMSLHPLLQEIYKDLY
# How it was run: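 Test agents, titrated, stimulated HEK293 UAS-bla cells overnight (16 h, 37 C). Substrate CCF4 was then added for two hours at room temperature before fluorescence reading.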
# [5] = target: Peroxisome proliferator-activated receptor gamma (Homo sapiens) (UniProt P37231); experiment: qHTS assay for small molecule antagonists of peroxisome proliferator-activated receptor gamma signaling (AID 588537; active means well fitted inhibition curve with a large enough effect in the signal ratio, with a control signal flat, not every such curve was filed as active; the % refers to the signal ratio;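 further: reporter cells co-stimulated with 50 nM rosiglitazone agonist during compound treatment; % of control where 0% means no effect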)
# How it was run: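 Antagonist mode, beta-lactamase reporter in HEK293; charcoal/dextran FBS 1%; 3000 cells/well, 37 C 6-6.5 h; cpd titration + rosiglitazone 50 nM final, 16 h 37 C; CCF4, 2 h RT; 460/530 nm; Hill fit → IC50, efficacy.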
# [6] = target: Vitamin D3 receptor (Homo sapiens) (UniProt P11473); experiment: qHTS assay for small molecule antagonists of vitamin D receptor signaling (AID 588541);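 further: receptor activated by calcitriol during compound treatment; series mostly up to about 77 µM; on the % scale 0 is the no-effect control and ±100 the full control effect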
# Vitamin D3 receptor (Homo sapiens), sequence (P11473 whole entry, looked up): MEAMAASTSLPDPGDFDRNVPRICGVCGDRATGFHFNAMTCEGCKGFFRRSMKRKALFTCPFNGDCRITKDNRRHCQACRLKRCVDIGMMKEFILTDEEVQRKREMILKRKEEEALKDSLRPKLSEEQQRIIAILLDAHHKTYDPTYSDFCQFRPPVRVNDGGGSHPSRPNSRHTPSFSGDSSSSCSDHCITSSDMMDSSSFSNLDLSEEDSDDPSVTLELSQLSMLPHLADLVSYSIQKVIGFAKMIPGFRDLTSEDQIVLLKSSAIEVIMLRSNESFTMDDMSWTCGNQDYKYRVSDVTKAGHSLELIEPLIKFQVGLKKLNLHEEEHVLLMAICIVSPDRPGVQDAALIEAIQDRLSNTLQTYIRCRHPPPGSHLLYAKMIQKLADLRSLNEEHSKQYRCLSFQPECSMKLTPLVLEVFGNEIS
# How it was run: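 Antagonist-mode beta-lactamase reporter assay: HEK293T VDR-UAS-bla cells were exposed to titrated compound alongside 1-alpha,25-dihydroxyvitamin D3 at 3 nM final for 16 h. Values were normalized to the 50 nM agonist control and DMSO basal, with IC50 and efficacy from Hill equation fits.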
# [7] = target: Vitamin D3 receptor (Homo sapiens) (UniProt P11473); experiment: qHTS assay for small molecule agonists of vitamin D receptor signaling (AID 588543);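 further: 0% = DMSO basal and 100% = reference agonist control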
# How it was run: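 Measured: β-lactamase reporter activity (CCF4, 405 nm excitation, 460/530 nm emission) in HEK293T VDR-UAS-bla cells after 16 h compound exposure at 37 °C. Normalization against 50 nM 1α,25-dihydroxyvitamin D3 and DMSO; Hill-fit EC50.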
# [8] = target: Retinoic acid receptor RXR-alpha (Homo sapiens) (UniProt P19793); experiment: qHTS assay for small molecule agonists of retinoid X receptor alpha signaling (AID 588544); further: potency means the concentration at half of the fitted maximal effect;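 on activation: 0% = DMSO basal wells and 100% = reference agonist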
# Retinoic acid receptor RXR-alpha (Homo sapiens), sequence (P19793 whole entry, looked up): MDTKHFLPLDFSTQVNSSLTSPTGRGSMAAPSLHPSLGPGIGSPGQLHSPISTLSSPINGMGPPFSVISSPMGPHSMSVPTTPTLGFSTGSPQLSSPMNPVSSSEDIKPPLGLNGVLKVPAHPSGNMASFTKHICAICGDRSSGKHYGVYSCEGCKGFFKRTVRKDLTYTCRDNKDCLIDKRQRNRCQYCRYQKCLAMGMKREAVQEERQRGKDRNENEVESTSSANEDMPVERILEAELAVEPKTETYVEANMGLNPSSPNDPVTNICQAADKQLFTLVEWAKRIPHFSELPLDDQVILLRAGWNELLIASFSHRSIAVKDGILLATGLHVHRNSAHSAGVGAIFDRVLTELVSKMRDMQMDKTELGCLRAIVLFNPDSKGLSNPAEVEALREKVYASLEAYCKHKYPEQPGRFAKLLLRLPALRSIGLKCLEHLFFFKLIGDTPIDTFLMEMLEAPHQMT
# [9] = target: Thyroid hormone receptor beta (Homo sapiens) (UniProt P10828); experiment: qHTS assay for small molecule agonists of thyroid hormone receptor beta signaling (AID 588545);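 further: 0% = DMSO only and 100% = 10 nM T3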
# Thyroid hormone receptor beta (Homo sapiens), sequence (P10828 whole entry, looked up): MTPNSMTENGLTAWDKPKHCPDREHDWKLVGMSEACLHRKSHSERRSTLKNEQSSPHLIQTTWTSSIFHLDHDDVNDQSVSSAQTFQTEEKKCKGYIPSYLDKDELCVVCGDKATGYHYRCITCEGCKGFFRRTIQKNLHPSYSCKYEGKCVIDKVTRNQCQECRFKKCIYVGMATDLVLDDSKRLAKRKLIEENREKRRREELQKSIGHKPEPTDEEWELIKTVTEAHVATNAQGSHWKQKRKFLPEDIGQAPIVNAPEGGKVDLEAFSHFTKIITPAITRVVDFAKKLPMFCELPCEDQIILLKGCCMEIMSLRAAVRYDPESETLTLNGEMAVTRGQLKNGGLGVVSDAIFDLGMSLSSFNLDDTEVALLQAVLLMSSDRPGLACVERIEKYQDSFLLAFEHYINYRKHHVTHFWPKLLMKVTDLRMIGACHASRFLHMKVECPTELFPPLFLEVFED
# How it was run: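 Compounds were tested as agonists in TR-UAS-bla-GripTite HEK 293 cells. After 18 hrs at 37 C, CCF4 substrate was added and fluorescence read after 2 hrs at room temperature.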
# [10] = qHTS assay for small molecule antagonists of retinoid X receptor alpha signaling (AID 588546; active means well fitted inhibition curve with a large enough effect in the signal ratio, with a control signal flat, not every such curve was filed as active; the % refers to the signal ratio;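 further: cells stimulated with 9-cis-retinoic acid as agonist; on the % scale 0 is the no-effect control and ±100 the full control effect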); settings: HEK293T RXRa-UAS-bla, beta-lactamase ratio, antagonist mode; measured here: W530 green channel, cytotoxicity proxy
# How it was run: (§2)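 Beta-lactamase reporter inhibition, read as CCF4 fluorescence ratio (ex 405, em 460/530 nm) after 2 h at RT. HEK293T UAS-bla cells, 2500/well, were stimulated with 9-cis-RA at 500 or 100 nM final alongside test compound for 18 h at 37 C.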
# [11] = target: Retinoic acid receptor RXR-alpha (Homo sapiens) (UniProt P19793); experiment: as above; settings: HEK293T RXRa-UAS-bla, beta-lactamase ratio, antagonist mode
# How it was run: as §2
# [12] = qHTS assay for small molecule activators of the p53 signaling pathway (AID 651743; active means well fitted activation curve with a large enough effect in the signal ratio, not every such curve was filed as active; the % refers to the signal ratio; further: series mostly up to about 92 µM; % of control where 0% means no effect); settings: HCT-116 p53RE-bla, beta-lactamase FRET ratio, 16 h; activation: stronger effect = higher value
# How it was run: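 Read-out is fluorescence intensity from the LiveBLAzer B/G FRET substrate, added for 2 hours at room temperature after HCT-116 p53RE-bla cells had been incubated with compounds for 16 hours at 37 C.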
# [13] = qHTS assay for environmental chemicals that activate the Aryl hydrocarbon Receptor (AhR) signaling pathway (AID 651777; active means well fitted curve in the direction sought with a large enough effect; an effect the other way counts as inactive or inconclusive; further: nearly all actives have a fitted effect of over 15% in size; further: potency means the concentration at half of the fitted maximal effect; on activation: % of control where 0% means no effect); settings: 1A2-DRE human hepatoma cells, luciferase, 24 h; activation: stronger effect = higher value
# How it was run: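 Quantitative HTS in stably transfected human liver-derived cells whose luciferase gene sits downstream of the CYP1A2 promoter and dioxin response element. After 24 hr exposure at 37 C, One-Glo luminescence was measured.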
# [14] = target: Peroxisome proliferator-activated receptor alpha (Homo sapiens) (UniProt Q07869); experiment: qHTS assay for small molecule agonists of the peroxisome proliferator-activated receptor alpha (PPARalpha) signaling pathway (AID 651778; active means well fitted curve in the direction sought with a large enough effect; an effect the other way counts as inactive or inconclusive; further: potency means the concentration at half of the fitted maximal effect; on max response: % of control where 0% means no effect); settings: PathHunter PPARalpha complementation, chemiluminescence, 6 h; max response: stronger effect = higher value
# Peroxisome proliferator-activated receptor alpha (Homo sapiens), sequence (Q07869 whole entry, looked up): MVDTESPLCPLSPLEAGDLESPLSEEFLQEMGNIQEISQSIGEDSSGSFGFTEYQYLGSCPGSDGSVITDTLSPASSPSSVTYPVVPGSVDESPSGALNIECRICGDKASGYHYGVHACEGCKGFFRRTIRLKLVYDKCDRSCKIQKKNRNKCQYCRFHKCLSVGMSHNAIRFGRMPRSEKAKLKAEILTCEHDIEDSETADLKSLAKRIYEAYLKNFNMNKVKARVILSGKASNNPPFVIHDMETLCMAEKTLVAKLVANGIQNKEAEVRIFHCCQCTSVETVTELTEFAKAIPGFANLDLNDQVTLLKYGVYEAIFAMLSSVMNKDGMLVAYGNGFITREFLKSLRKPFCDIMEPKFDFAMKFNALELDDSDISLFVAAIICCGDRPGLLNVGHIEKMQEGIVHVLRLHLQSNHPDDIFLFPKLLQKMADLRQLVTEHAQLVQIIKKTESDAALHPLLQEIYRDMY
# How it was run: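 Chemiluminescence from complemented enzyme reported PPARalpha activation in cells after 6 hr of compound treatment at 37 C. The detection reagent was incubated for 60 min at room temperature, and compounds were scored as agonists.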
# [15] = qHTS assay for small molecule agonists of the antioxidant response element (ARE) signaling pathway measured by Nrf2-dependant transcriptional activity (AID 720636; active means well fitted curve in the direction sought with a large enough effect in the repeat runs; an effect the other way counts as inactive or inconclusive; further: % of control where 0% means no effect)
# How it was run: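 Quantitative HTS format in HepG2 cells stably expressing an ARE-luciferase reporter; 16 hr compound treatment at 37 C, luciferase signal detected with ONE-Glo.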
# [16] = qHTS assay for small molecule agonists of the antioxidant response element (ARE) signaling pathway measured by Nrf2-dependant transcriptional activity - cell viability counter screen (AID 720653; active means well fitted curve in the direction sought with a large enough effect in the repeat runs; an effect the other way counts as inactive or inconclusive; further: on the % scale 0 is the no-effect control and ±100 the full control effect); settings: ARE-bla HepG2 viability, CellTiter-Glo ATP luminescence, 16 h; max response: stronger effect = lower value
# How it was run: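 Cytotoxicity counter screen: intracellular ATP quantified by CellTiter-Glo luminescence in the same ARE-bla HepG2 plates, after 16 h compound exposure and a 2 h beta-lactamase substrate step.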
# [17] = qHTS assay for cell viability of HEK293 cells (AID 743288; active means well fitted curve in the direction sought with a large enough effect; an effect the other way counts as inactive or inconclusive; further: nearly all actives have a fitted effect of over 50% in size; further: potency means the concentration at half of the fitted maximal effect; on max response: on the % scale 0 is the no-effect control and ±100 the full control effect); settings: ATP luminescence (CellTiter-Glo), 18 h; max response: stronger effect = lower value
# How it was run: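 Luminescent ATP quantitation served as the viability read-out. Cells (parental HEK293, 2,000/well) received compounds after at least 5 h at 37 C and were exposed for 18 h before a 30 min room-temperature reagent step.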
# [18] = qHTS assay for cell viability of the p53RE-bla HCT-116 cell line (AID 743292; active means well fitted curve in the direction sought with a large enough effect; an effect the other way counts as inactive or inconclusive; further: on the % scale 0 is the no-effect control and ±100 the full control effect; nearly all actives have a fitted effect of over 55% in size)
# How it was run: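 Viability of compound-treated p53RE-bla HCT-116 cells is taken from ATP-dependent luciferase luminescence. Treatment lasts 16 h at 37 C after a 5 h settling period; detection follows 30 min at room temperature.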
# [19] = target: Nuclear receptor subfamily 1 group I member 2 (Rattus norvegicus) (UniProt Q9R1A7); experiment: qHTS assay for small molecule activators of the rat pregnane X receptor (rPXR) signaling pathway (AID 651751; call rule not given here; further: 0% is about no effect); settings: rPXR reporter cells, luciferase (One-Glo), 24 h
# Nuclear receptor subfamily 1 group I member 2 (Rattus norvegicus), sequence (Q9R1A7 whole entry, looked up): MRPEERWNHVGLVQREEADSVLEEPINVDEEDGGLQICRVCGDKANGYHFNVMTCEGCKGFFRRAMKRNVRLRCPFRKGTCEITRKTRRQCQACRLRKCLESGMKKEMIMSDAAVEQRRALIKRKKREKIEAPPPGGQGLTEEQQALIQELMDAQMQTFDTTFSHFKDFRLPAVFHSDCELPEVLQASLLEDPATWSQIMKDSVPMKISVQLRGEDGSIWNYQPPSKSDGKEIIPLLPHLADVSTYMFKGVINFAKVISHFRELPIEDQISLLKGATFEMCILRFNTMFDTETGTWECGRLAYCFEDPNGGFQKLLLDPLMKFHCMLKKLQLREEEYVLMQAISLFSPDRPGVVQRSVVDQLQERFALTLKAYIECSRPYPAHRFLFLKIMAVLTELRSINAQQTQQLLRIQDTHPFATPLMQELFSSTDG
# [20] = target: Glucocorticoid receptor (Homo sapiens) (UniProt P04150); experiment: qHTS assay for small molecule agonists of glucocorticoid receptor signaling (AID 588532; active means well fitted curve in the direction sought with a large enough effect in the signal ratio, with a control signal flat; the % refers to the signal ratio;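 further: 100% = dexamethasone at 0.1 µM and 0% = DMSO only wells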); settings: HeLa MMTV-bla, beta-lactamase ratio, agonist, 18 h; activation: stronger effect = higher value, percent of dexamethasone control, DMSO zero
# Glucocorticoid receptor (Homo sapiens), sequence (P04150 whole entry, looked up): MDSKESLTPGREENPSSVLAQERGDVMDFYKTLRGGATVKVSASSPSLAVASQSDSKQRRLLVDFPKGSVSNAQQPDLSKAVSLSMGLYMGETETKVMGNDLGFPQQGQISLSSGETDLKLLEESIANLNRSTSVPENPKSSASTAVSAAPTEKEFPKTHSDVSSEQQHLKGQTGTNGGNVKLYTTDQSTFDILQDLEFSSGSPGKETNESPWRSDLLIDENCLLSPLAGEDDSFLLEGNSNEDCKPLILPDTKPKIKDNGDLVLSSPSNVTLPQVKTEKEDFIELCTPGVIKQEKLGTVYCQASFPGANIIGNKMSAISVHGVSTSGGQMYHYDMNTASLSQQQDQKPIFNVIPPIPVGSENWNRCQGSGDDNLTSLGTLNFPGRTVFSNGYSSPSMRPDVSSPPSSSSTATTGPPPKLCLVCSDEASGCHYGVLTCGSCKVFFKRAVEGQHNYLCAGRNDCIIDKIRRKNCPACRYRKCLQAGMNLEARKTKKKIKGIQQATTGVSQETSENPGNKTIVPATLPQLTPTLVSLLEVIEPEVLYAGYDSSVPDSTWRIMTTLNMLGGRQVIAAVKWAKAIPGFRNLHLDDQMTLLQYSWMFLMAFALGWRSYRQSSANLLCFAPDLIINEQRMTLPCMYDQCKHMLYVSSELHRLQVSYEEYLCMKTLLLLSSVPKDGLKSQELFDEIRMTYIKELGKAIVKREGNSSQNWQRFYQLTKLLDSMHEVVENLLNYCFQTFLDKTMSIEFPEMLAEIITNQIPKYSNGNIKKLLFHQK
# How it was run: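 Quantitative HTS using CellSensor MMTV-bla HeLa cells in charcoal/dextran-treated serum; compounds tested up to 92 uM. After 18 h at 37 C, CCF4 dye reported reporter induction.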
smiles,measurement,setting,value
CCOP(=O)(OCC)OP(=O)(OCC)OCC,outcome,[1],inactive
same,max response,[2],14.8%
same,Potency,[3],inactive
same,Potency,[4],inactive
same,Potency,[5],inactive
same,Potency,[6],inactive
same,outcome,[7],inactive
same,Potency,[8],inactive
same,Potency,[9],inactive
same,max response,[10],-3.28%
same,max response,[11],-9.63% (inactive)
same,activation,[12],-6.2% (inactive)
same,activation,[13],-0.108% (inactive)
same,max response,[14],-1.23% (inactive)
same,Potency,[15],inactive
same,max response,[16],5.73% (inactive)
same,max response,[17],-8.91% (inactive)
same,Potency,[18],inactive
same,max response,[19],8.32% (inactive)
CCC(C)Nc1c([N+](=O)[O-])cc(C(C)(C)C)cc1[N+](=O)[O-] (centres undefined),activation,[20],-11.2% (inactive)
same,outcome,[1],inactive
same,max response,[2],-21.7%
same,Potency,[3],inactive
same,Potency,[4],inactive
same,Potency,[5],inactive
same,Potency,[6],inactive
same,outcome,[7],inactive
same,Potency,[8],inactive
same,Potency,[9],inactive
same,activation,[13],5.25% (inactive)
same,max response,[14],8.22% (inactive)
same,max response,[16],11% (inactive)
same,max response,[17],-2.45% (inactive)
CS/C(C)=N/OC(=O)N(C)SN(C)C(=O)O/N=C(\C)SC,activation,[20],10.5% (inactive)
same,outcome,[1],inactive
same,max response,[2],-23.5%
same,Potency,[3],inactive
same,Potency,[4],inactive
same,Potency,[9],inactive
same,max response,[10],3.2%
same,max response,[11],15.5% (inactive)
same,activation,[12],-1.16% (inactive)
same,activation,[13],3.44% (inactive)
same,max response,[14],-1.01% (inactive)
same,Potency,[15],inactive
same,max response,[16],6.17% (inactive)
same,max response,[17],-6.07% (inactive)
same,Potency,[18],inactive
same,max response,[19],-5.16% (inactive)
CON(C)C(=O)Nc1ccc(Cl)c(Cl)c1,activation,[20],-2.11% (inactive)
same,outcome,[1],inactive
same,Potency,[4],inactive
same,Potency,[6],inactive
same,Potency,[8],inactive
same,Potency,[9],inactive
same,max response,[10],-15.9%
same,max response,[11],-0.419% (inactive)
same,activation,[12],0.565% (inactive)
same,Potency,[13],35.5 µM (active)
same,max response,[14],-1.01% (inactive)
same,max response,[17],-2.77% (inactive)
same,Potency,[18],inactive
O=S(=O)(c1ccc(Cl)cc1)c1cc(Cl)c(Cl)cc1Cl,activation,[20],0.889% (inactive)
same,Potency,[6],inactive
same,outcome,[7],inactive
same,Potency,[9],inactive
same,activation,[12],8.22% (inactive)
same,activation,[13],-2.98% (inactive)
same,max response,[14],-3.59% (inactive)
same,Potency,[15],inactive
same,max response,[16],-29.2% (inactive)
same,max response,[17],-31.9% (inactive)
same,Potency,[18],inactive
CC(C)(C)C(O)/C(=C\c1ccc(Cl)cc1Cl)n1cncn1 (centres undefined),outcome,[1],inactive
same,Potency,[6],inactive
same,Potency,[9],inactive
same,activation,[12],9.12% (inactive)
same,activation,[13],6.02% (inactive)
same,max response,[14],1.97% (inactive)
same,Potency,[15],inactive
same,max response,[16],-10.7% (inactive)
same,max response,[17],-6.74% (inactive)
CCC[CH2][Sn]([Cl])([CH2]CCC)[CH2]CCC,Potency,[8],0.398 µM (active)
same,activation,[13],8.68% (inactive)
same,max response,[14],2.3% (inactive)
same,Potency,[17],50.1 µM (active)
CN/C(=N\[N+](=O)[O-])NCc1cnc(Cl)s1,Potency,[4],inactive
same,Potency,[5],inactive
same,Potency,[6],inactive
same,outcome,[7],inactive
same,Potency,[8],inactive
same,Potency,[9],inactive
same,max response,[10],-9.8%
same,max response,[11],-1.36% (inactive)
same,activation,[13],1.58% (inactive)
same,max response,[14],-0.992% (inactive)
same,Potency,[15],inactive
same,max response,[16],0.65% (inactive)
same,max response,[17],-4.28% (inactive)
same,Potency,[18],inactive
same,max response,[19],6.52% (inactive)
Brc1ccc(Oc2ccccc2)cc1,activation,[20],1.51% (inactive)
same,outcome,[1],inactive
same,max response,[2],2.82%
same,Potency,[3],inactive
same,Potency,[4],inactive
same,Potency,[5],inactive
same,Potency,[6],inactive
same,outcome,[7],inactive
same,Potency,[8],inactive
same,max response,[10],-7.34%
same,max response,[11],1.13% (inactive)
same,activation,[12],1.17% (inactive)
same,activation,[13],-0.643% (inactive)
same,max response,[14],-0.584% (inactive)
same,Potency,[15],inactive
same,max response,[16],-10.2% (inactive)
same,max response,[17],-5.38% (inactive)
same,Potency,[18],inactive
same,max response,[19],-2.47% (inactive)
CCC(C)(C)c1ccc(O)c(C(C)(C)CC)c1,activation,[20],5.63% (inactive)
same,outcome,[1],inactive
same,max response,[2],-2.29%
same,Potency,[3],inactive
same,Potency,[4],inactive
same,outcome,[7],inactive
same,max response,[10],-12.2%
same,max response,[11],0.417% (inactive)
same,activation,[12],-0.913% (inactive)
same,Potency,[14],35.5 µM (active)
same,Potency,[15],inactive
same,max response,[16],-16.3% (inactive)
same,max response,[19],3.81% (inactive)
CC(C)[C@@H](Nc1ccc(C(F)(F)F)cc1Cl)C(=O)OC(C#N)c1cccc(Oc2ccccc2)c1 (some centres undefined),activation,[20],-3.97% (inactive)
same,outcome,[7],inactive
same,Potency,[9],inactive
same,activation,[13],0.736% (inactive)
same,max response,[14],-1.14% (inactive)
same,Potency,[15],inactive
same,max response,[16],-3.6% (inactive)
same,max response,[17],-27.3% (inactive)
same,Potency,[18],inactive
CNC(=O)Oc1cccc(N=CN(C)C)c1,outcome,[1],inactive
same,max response,[2],16.5%
same,Potency,[3],inactive
same,Potency,[4],inactive
same,Potency,[5],inactive
same,Potency,[6],inactive
same,outcome,[7],inactive
same,Potency,[8],inactive
same,Potency,[9],inactive
same,max response,[10],-11.7%
same,max response,[11],10.6% (inactive)
same,activation,[12],-4.39% (inactive)
same,max response,[14],2.04% (inactive)
same,Potency,[15],inactive
same,max response,[16],-21.4% (inactive)
same,max response,[17],-9.91% (inactive)
same,max response,[19],-4.82% (inactive)
